Measured values taken from PubChem BioAssay (NCATS).
Inconclusive results are not listed. Calls of active or inactive are those of the source. The call rests on the fitted dose curve; in most records, active means well fitted inhibition curve with a large enough effect; inconclusive means small, poorly fitted or top-dose-only effect; inactive means flat fitted curve, though single readings scatter. Bridge positions count the residues as written; N and C are the ends. Square brackets hold non-standard residues; d marks the D form. Peptide text beside a SMILES is read from it. * marks the point of attachment. Ileψ(thiazoline)Cys = CC[C@H](C)[C@H](N)C1=N[C@H](C(=O)*)CS1; d(aIle) = CC[C@H](C)[C@@H](N)C(=O)O; dOrn = NCCC[C@@H](N)C(=O)O

Molecular target: Luciferin 4-monooxygenase (Photinus pyralis) (UniProt P08659)
Sequence (P08659 whole entry, looked up): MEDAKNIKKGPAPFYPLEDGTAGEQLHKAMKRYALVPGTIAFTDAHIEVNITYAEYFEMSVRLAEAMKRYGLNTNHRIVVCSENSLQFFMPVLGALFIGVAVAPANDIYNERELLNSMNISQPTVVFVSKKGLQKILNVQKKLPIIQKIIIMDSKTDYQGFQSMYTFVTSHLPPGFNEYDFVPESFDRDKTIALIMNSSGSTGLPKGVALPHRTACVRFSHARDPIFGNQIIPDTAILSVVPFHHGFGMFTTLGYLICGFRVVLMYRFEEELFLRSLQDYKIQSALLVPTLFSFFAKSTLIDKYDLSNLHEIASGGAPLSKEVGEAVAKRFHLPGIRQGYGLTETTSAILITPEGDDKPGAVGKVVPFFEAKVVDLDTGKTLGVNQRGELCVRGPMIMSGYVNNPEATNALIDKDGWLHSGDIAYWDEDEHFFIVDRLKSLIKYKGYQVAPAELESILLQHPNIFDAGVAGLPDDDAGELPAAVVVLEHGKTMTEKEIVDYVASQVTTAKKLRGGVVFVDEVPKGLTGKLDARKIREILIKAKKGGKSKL
Assay: Biochemical firefly luciferase enzyme assay for NPC (AID 624030);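 further: purified P. pyralis luciferase at 10 nM with luciferin and ATP substrate; 0% = DMSO and -100% = full luciferase inhibition by PTC124 control; nearly all actives have a fitted effect of over 70% in size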
Settings: purified P. pyralis luciferase, luminescence, 5 min; series mostly up to 24.9 µM; activity change, negative = inhibition: at the top concentration
Outline: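 Purified P. pyralis luciferase at 10 nM in 50 mM Tris Acetate (final), luminescence read within 5 minutes of enzyme addition to compounds. Activity normalised to PTC124 versus DMSO; concentration-response curves classed by r2, magnitude and activity.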

Structure (SMILES) | activity change, negative = inhibition
CN1CCO[C@H](c2ccccc2)c2ccccc2C1 | 9.1% (inactive)
C[C@H](CCC(=O)O)[C@H]1CC[C@@H]2[C@@H]3[C@@H](O)C[C@H]4C[C@@H](O)CC[C@@]4(C)[C@H]3CC[C@@]21C | -5.61% (inactive)
CN(C/C=C\c1ccccc1)Cc1cccc2ccccc12 | 1.98% [at 58.6 µM] (inactive)
CCN(CCCCOC(=O)c1ccc(OC)c(OC)c1)[C@@H](C)Cc1ccc(OC)cc1 | 2.65% (inactive)
CCC(=O)OCC(=O)[C@@]1(OC(=O)CC)[C@H](C)C[C@@H]2[C@@H]3[C@H]([C@@H](O)C[C@@]21C)[C@]1(C)C=CC(=O)C=C1C[C@@H]3Cl | 0.654% (inactive)
CC1(C)[C@@H](OC(=O)CCC(=O)O)CC[C@@]2(C)[C@H]1CC[C@@]1(C)[C@H]2C(=O)C=C2[C@H]3C[C@](C)(C(=O)O)CC[C@]3(C)CC[C@@]21C | -2.12% (inactive)
CCOC(=O)O[C@@H](C)OC(=O)[C@@H]1N2C(=O)[C@@H](NC(=O)[C@@H](N)c3ccccc3)[C@H]2SC1(C)C | 0.984% (inactive)
Cc1ccsc1/C=C\C1=NCCCN1C | 0.301% (inactive)
Cc1cccc(CN2CCN([C@@H](c3ccccc3)c3ccc(Cl)cc3)CC2)c1 | 8.9% (inactive)
C#C[C@]1(O)CC[C@@H]2[C@H]3CCC4=CCCC[C@@H]4[C@@H]3CC[C@@]21C | 8.79% (inactive)
CC[C@H](C)[C@H](N)C1=N[C@H](C(=O)N[C@@H](CC(C)C)C(=O)N[C@@H](CCC(=O)O)C(=O)N[C@@H](C(=O)N[C@H]2CCCCNC(=O)[C@@H](CC(N)=O)NC(=O)[C@@H](CC(=O)O)NC(=O)[C@@H](Cc3cnc[nH]3)NC(=O)[C@@H](Cc3ccccc3)NC(=O)[C@@H]([C@@H](C)CC)NC(=O)[C@@H](CCCN)NC2=O)[C@@H](C)CC)CS1 ({Ileψ(thiazoline)Cys}-LE[d(aIle)]K[dOrn][d(aIle)][dF][dH][dD][dN]; lactam 4-C) | 2.78% (inactive)
O=C(O)[C@@H](O)[C@@H](O)[C@@H](O[C@H]1O[C@@H](CO)[C@@H](O)[C@@H](O)[C@@H]1O)[C@@H](O)CO | -3.61% (inactive)
O=C(O)COCCN1CCN([C@@H](c2ccccc2)c2ccc(Cl)cc2)CC1 | 3.02% (inactive)
CCN(CC)CCOC(=O)[C@@H](Cc1cccc2ccccc12)C[C@@H]1CCCO1 | 2.45% (inactive)
Clc1ccc([C@H](Cn2ccnc2)OCc2c(Cl)cccc2Cl)c(Cl)c1 | 1.45% (inactive)
CC[C@H](CO)NCCN[C@@H](CC)CO | -0.184% (inactive)
